The values that follow come from PubChem BioAssay (NCATS).

Inconclusive results are not listed. Active and inactive are the calls of the source. Calls follow the shape of the dose curve; as a rule, active = well fitted curve in the direction sought with a large enough effect; inconclusive = small, poorly fitted or top-dose-only effect, or another doubt; inactive = no such curve, though single readings can be large or run the other way.

A short description of this test: Cytometric Cell-Based qHTS for Inhibitors of the mTORC1 Signaling Pathway in MEF (Tsc2-/-, p53-/-) Cells (AID 2660).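 Also: Tsc2 and p53 null MEFs carrying empty vector with compound for 24 h; percent of cells above a phospho-rpS6 to PI ratio cutoff in each well.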 The following applies: mTORC1 pathway cytometry; series mostly up to 38.3 µM. From the text:
NIH Molecular Libraries Probe Production Centers Network [MLPCN]
NIH Chemical Genomics Center [NCGC]
Assay Submitter (PI): Blenis, John; Hoffman, Greg; Harvard University
NCGC Assay Overview: The mammalian target of rapamycin (mTOR) is an intracellular serine/threonine kinase Aberrant regulation of mTOR signaling plays a causative role in a number of human diseases, including cancer, benign tumors such as lymphangioleiomyomatosis (LAM) and Tuberous Sclerosis Complex (TSC), and metabolic diseases such as diabetes and obesity. This project aims to identify inhibitors of ribosomal protein S6 (rpS6) phosphorylation. The phosphorylation of rpS6 is a key event downstream of mTOR activation. The assay uses a phospho-specific antibody of phospho-rpS6 to detect inhibitors of mTOR activation. Mutations in the Tsc1 and Tsc2 genes are the underlying genetic lesions responsible for TSC, causing constitutive activation of the mTORC1 pathway and leading to profound effects on cell metabolism. Aberrant metabolism in cancer has recently received significant attention as a target to develop therapeutic agents in the treatment of cancer.1 As Tsc2-/- cells have lost the ability to respond to energy and growth factor deprivation, these cells are unable to properly down regulate cellular biosynthetic processes in response to metabolic stress, and are thus extremely sensitive to glucose deprivation-induced death.2 A central goal of this project is to explore the unique cell survival and metabolic properties of cells with Tsc1 or Tsc2 by screening for compounds that selectively target the Tsc2-/- MEFs by screening both Tsc2-/- and WT MEF cell lines. We hope to better understand these aspects of TSC physiology in order to exploit them for therapeutic benefit.
NCGC Acumen Assay Protocol Summary:
For quantitative high throughput analysis of mTORC1 signaling, we developed a cell-based assay for immuno-fluorescence based detection of rpS6 phosphorylation on the Acumen Explorer that will be used a platform for the primary small molecule screen. Mouse embryonic fibroblasts (MEFs) are cultured in 1536-well plates using DMEM + 10% FBS. Twenty-four hrs after plating, test compounds (solubilized in DMSO) are delivered and incubated with the cells for 24 hrs at 37 degree Celsius. Following the incubation, media with compound is aspirated and the cells are fixed in 4% paraformaldehyde (PFA) containing PBS + 0.2% TX-100. Next, PFA is aspirated, cells are washed two times with PBS plus 0.2% TX-100 and the cells are blocked for 1 hr at room temperature (blocking buffer: LiCOR Blocking Buffer plus 0.2% TX-100). This is followed by aspiration and staining with Alexa-488 conjugated-phospho-rpS6 Ser235/236 antibody for 2 hours at room temperature (Cell Signaling Technology # 4803, 1:50 dilution in blocking buffer). Cells are washed two times with PBS plus 0.2% TX-100, and stained with 10 uM propidium iodide (PI) for 20-25 minutes for cell number measurement (1:500 dilution of Hoescht staining is also added for IN Cell imaging). The plates are scanned on the Acumen Explorer laser scanning instrument (TTP Labtech) using the 488nm laser for simultaneous excitation of the Alexa-488 and PI. The fluorescence emission from the Alexa-488 conjugated rpS6 phospho-235/236 antibody staining is selected using a […] band pass filter. Fluorescence emission from the PI stain is selected using a 575-640 nm band pass filter. The normalized phospho-S6 staining is calculated as the ratio of the integrated Alexa 488 intensity divided by the integrated PI intensity for the single concentration rapamycin control (7.5 nM) and DMSO columns. […] Inhibition of the pathway is defined based on the normalized phospho-S6 intensity in rapamycin treated cells. […]
For orientation: Quantitative high-throughput screening tests each substance at several concentrations.
Regarding `CC(C)(C)NCC(O)COc1cccc2[nH]c(=O)[nH]c12` (stereo not given), the compound was classed as inactive.
In the case of `c1ccc2c(c1)CCC[C@H]2Nc1nc2ccccc2[nH]1`, the call was inactive.
Regarding `N=C(N)c1ccc(N)cc1`, the result was inactive.
Turning to `COc1cc2c(CCNC(C)=O)c[nH]c2cc1O`, the compound was classed as inactive.
For the compound `Nc1ncnc2c1nc(Br)n2C1OC2COP(=O)(O)O[C@@H]2C1O` (stereo not given in full), the call was inactive.
Turning to `N=C(N)SCCN`, the compound was classed as inactive.
Turning to `C[C@H](O)C(=O)C1=Nc2c(nc(N)[nH]c2=O)NC1`, the outcome was inactive.
For `CN1CCc2cc(Cl)c(O)cc2[C@@H](c2ccccc2)C1`, the outcome was inactive.
Under `O=C(O)CCC(=O)N1CCCC1C(=O)O` (stereo not given) stands “inactive”; under `Oc1ccc(Cn2cc[nH]c2=S)cc1`, “inactive”.
For `CC(=O)NCCc1c[nH]c2ccc(O)cc12`, the result was inactive.
Under `Nc1ncnc2c1c(-c1ccc(Oc3ccccc3)cc1)cn2C1CCCC1` stands “inactive”; under `CNC(=O)c1cc2c(cn1)[nH]c1ccccc12`, “inactive”; under `CC[C@@H]1Cc2cc(O)ccc2C2=C1c1ccc(O)cc1C[C@H]2CC`, “inactive”.
On to `O=C1Nc2ccc(I)cc2/C1=C/c1cc(Br)c(O)c(Br)c1`, for which the compound was called inactive.
Consider `[N-]=[N+]=Nc1ccc(C(=O)CSC[C@H](NC(=O)CC[C@H](N)C(=O)O)C(=O)NCC(=O)O)cc1`, for which the outcome was inactive.
For `c1ccc2c(c1)CC(N1CCN(c3cccc4c3OCCO4)CC1)C2`, the compound was called inactive.
Under `NCCCCN` stands “inactive”.
Under `COc1ccccc1N1CCN(CCN(C(=O)c2ccc(F)cc2)c2ccccn2)CC1` stands “inactive”; under `CN1Cc2sccc2C(c2ccc(O)c(O)c2)C1` (stereo not given), “inactive”; under `Cn1cc(C(=O)OCC2CCN(CCNS(C)(=O)=O)CC2)c2ccccc21`, “inactive”.
With `N[C@@H](Cc1ccc(O)c(I)c1)C(=O)O`, the result was inactive.
In the case of `C[C@@H](NCCc1ccc(O)cc1)[C@@H](O)c1ccc(O)cc1`, the call was inactive.
`NC(Cc1cccc(-c2ccccc2CP(=O)(O)O)c1)C(=O)O` (stereo not given): the compound was classed as inactive.
In the case of `N[C@@H](CCC(=O)N[C@H](CSN=O)C(=O)NCC(=O)O)C(=O)O`, the compound was called inactive.
For the compound `NCC(O)c1ccc(O)c(O)c1` (stereo not given), the compound was called inactive.
Regarding `CCn1c(=O)[nH]c2cc(Cl)c(Cl)cc21`, the compound was called inactive.
`Nc1nc2c(cnn2CCc2ccccc2)c2nc(-c3ccco3)nn12`: the call was inactive.
Under `CC(N)(Cc1ccc(O)cc1)C(=O)O` (stereo not given) stands “inactive”; under `N[C@H](C(=O)O)c1cc(O)cc(O)c1`, “inactive”.
`O=C(O)C1=CCNCC1`: the compound was classed as inactive.
In the case of `CC(=O)NNC(=O)N1Cc2ccccc2Oc2ccc(Cl)cc21`, the result was inactive.
Turning to `COc1ccc(-c2cc3ncc(C)n3c(Nc3ncccc3C(N)=O)n2)cc1OC`, the result was inactive.
Under `CC(N)=NCCCC[C@@H](N)C(=O)O` stands “inactive”; under `O=C(O)c1ccccc1Nc1ccccc1`, “inactive”; under `Cc1nc2n(c(=O)c1CCN1CCC(c3noc4cc(F)ccc34)CC1)CCCC2O` (stereo not given), “inactive”.
Take `CN(C)CCC(c1ccc(Br)cc1)c1ccccn1` (stereo not given): the result was inactive.
On to `COC(=O)C(C)(N)Cc1ccc(O)cc1` (stereo not given), for which the outcome was inactive.
The value for `CC(C)NC[C@H](O)COc1cccc2ccccc12` was “inactive”; that for `O=[N+]([O-])c1cccc2cn[nH]c12` was “inactive”.
